Values joined by “and” are separate entries in the source; they are usually repeats but may differ in a detail not shown here. Identical values can stand only once. Records with an inconclusive call do not appear. Active and inactive are the calls of the source. Unless noted, calls come from the whole dose curve; as a rule, active = well fitted curve in the direction sought with a large enough effect; inconclusive = small, poorly fitted or top-dose-only effect, or another doubt; inactive = no such curve, though single readings can be large; an effect the other way counts as inactive or inconclusive. A value given as a limit tells only on which side of the number the result lay.

Assay [1] is described as follows: Cell Viability - MRC5 (AID 434; calls by dose curve;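 note: potency is the fitted concentration of half-maximal effect; potency reflects cytotoxicity seen as loss of intracellular ATP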). As to conditions: MRC5 lung fibroblast viability, qHTS. The essentials:
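MRC5 normal human lung fibroblasts (1500/well) were treated with compounds for 40 hr at 37 °C in complete medium, and viable cells were measured as intracellular ATP by CellTiter-Glo luminescence. AC50 came from Hill fits, normalized to DMSO and 100 uM tamoxifen.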
(In general: qHTS replaces the single test concentration by a dilution series.)

Assay [2] can be described thus: Cell Viability - SK-N-SH (AID 435; calls by dose curve;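 note: potency is the fitted concentration of half-maximal effect; compound exposure lasted 40 h at 37 °C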). As to conditions: SK-N-SH neuroblastoma cell viability qHTS. In short, it runs like this: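 SK-N-SH human neuroblastoma cells (1500/well) were exposed to compounds in complete medium for 40 h at 37 °C, and intracellular ATP was then measured by CellTiter-Glo luminescence. AC50 was taken from Hill fits, normalized to DMSO and 100 uM tamoxifen.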

Assay [3] is described as follows: Cellular Toxicity (caspase-3) Jurkat (AID 655).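 Note: cells exposed to compound for 16 h at 37 °C before reading.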 As to conditions: Jurkat caspase-3 activation, luminescence; caspase-3 activation: at 92.2 µM (top of the series), DMSO = 0%, tamoxifen = 100%. In short, it runs like this:
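Jurkat cells (5000/well) in complete medium were treated with compounds for 16 hr at 37 °C, then Caspase-Glo 3/7 luminescence was read after 20 min at room temperature. Data normalized to DMSO (basal) and 100 uM tamoxifen (100%); AC50 from Hill fit.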

The nature of assay [4]: Cellular Toxicity (caspase-3) HUV-EC-C (AID 656). As to conditions: HUV-EC-C cells, caspase-3 activation (apoptosis), vehicle = 0, 100 µM tamoxifen = 100%; series mostly up to 92.2 µM. The essentials: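 HUV-EC-C endothelial cells, 1000/well, were pre-incubated 5 hr at 37°C, then exposed to compounds for 16 hr at 37°C. Caspase-Glo 3/7 luminescence was read after 20 min at room temperature. AC50 came from Hill fits, normalized to DMSO and 100 uM tamoxifen.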

A short description of assay [5]: Cellular Toxicity (caspase-3) H-4-II-E (AID 663).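 Note: cells exposed to compound for 16 hr before readout.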 As to conditions: H-4-II-E rat hepatoma; Potency: caspase-3 activation; series mostly up to 92.2 µM. In short, it runs like this:
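Luminescence from caspase-cleaved aminoluciferin substrate, read 20 min after reagent addition, reports caspase 3/7 activation in rat H-4-II-E cells after 16 hr compound exposure. Normalized to DMSO (basal) and 100 uM tamoxifen (100%); AC50 from Hill fits.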

Assay [6] addresses Cytochrome P450 3A4 (Homo sapiens) (UniProt P08684). Kind of assay: qHTS Assay for Inhibitors and Substrates of Cytochrome P450 3A4 (AID 884). Note: nearly all actives have a fitted effect of over 50% in size. Note: potency is the fitted concentration of half-maximal effect. As to conditions: recombinant CYP3A4, Luciferin-PPXE luminescence; series mostly up to 57.1 µM. In short, it runs like this: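 20 nM human CYP3A4 with 25 uM Luciferin-PPXE (at KM) in 200 mM KPO4, preincubated 10 min with compound; NADPH regeneration started a 60 min RT reaction. Luciferin detected by luminescence, normalized to 57 uM ketoconazole as full inhibition.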

The nature of assay [7]: MultiTox-Fluor Cytotoxicity Assay - LYMP1-001 - Live Cells (AID 947).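 Note: 0% = DMSO only and full inhibition = tetraoctylammonium bromide control.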 As to conditions: LYMP1-001 lymphoblastoid cells, live-cell protease fluorescence viability; series mostly up to 92.2 µM.
A short description of assay [8]: Cell Viability - LYMP2-004 (AID 966).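 Note: plate controls were DMSO only for no effect and tetraoctylammonium bromide control for full effect; nearly all actives have a fitted effect of over 65% in size.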 As to conditions: LYMP2-004 lymphoblastoid cell viability, qHTS; series mostly up to 92.2 µM. The essentials: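 Cells seeded 2500/well, rested 5 hr at 37 C, dosed across a concentration series, incubated 24 hr at 37 C, then CellTiter-Glo added for 30 min at room temperature and luminescence read. Hill fitting gave AC50.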
Assay [9] can be described thus: Cell Viability - LYMP2-019 (AID 973).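 Note: 0% = DMSO alone and full effect = 92 µM tetraoctylammonium bromide; nearly all actives have a fitted effect of over 55% in size.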 As to conditions: LYMP2-019 lymphoblastoid cell line viability; series mostly up to 92.2 µM. The essentials: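 Luminescent ATP read-out (CellTiter-Glo, 30 min room temperature) served as the viability measure after 24 hr treatment of lymphoblastoid cells at 37 C. Concentration-response data were fitted to the Hill equation for AC50.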

Assay [10] is described as follows: Cell Viability - LYMP2-007 (AID 979).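 Note: cells exposed to compound for 24 h before reading; 0% = DMSO only and the negative end = 92 µM tetraoctylammonium bromide; nearly all actives have a fitted effect of over 60% in size.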 As to conditions: LYMP2-007 lymphoblastoid cell viability; series mostly up to 92.2 µM. In short, it runs like this: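 Luminescent ATP signal (CellTiter-Glo) serves as the viability read-out after 24 hr compound treatment of lymphoblastoid cells in complete medium at 37 C. Concentration-response data were fitted to the Hill equation to give AC50 values.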

Assay [11] can be described thus: Cell Viability - LYMP2-008 (AID 980). Note: % is set by controls: 0 for no effect and ±100 for the full control effect; nearly all actives have a fitted effect of over 60% in size. As to conditions: LYMP2-008 lymphoblastoid cell viability, qHTS; series mostly up to 92.2 µM. The essentials: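 qHTS, human lymphoblastoid line, 2500 cells/well; 5 hr preincubation, 24 hr compound, 37 C. CellTiter-Glo ATP luminescence. AC50 via Hill equation. Tetraoctylammonium bromide positive control.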
Assay [12] is described as follows: Cell Viability - LYMP2-014 (AID 983).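 Note: plate controls were DMSO only for no effect and 92 µM tetraoctylammonium bromide for full effect; nearly all actives have a fitted effect of over 50% in size.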 As to conditions: LYMP2-014 lymphoblastoid cells, viability qHTS; series mostly up to 92.2 µM. In short, it runs like this: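 Luminescent ATP signal (CellTiter-Glo, 30 min at room temperature) serves as the viability read-out after 24 hr compound exposure at 37 C. Cells were seeded at 2500 per well and settled 5 hr beforehand.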

Assay [13] in a line: Cell Viability - LYMP2-018 (AID 985).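 Note: plate controls were DMSO only for no effect and tetraoctylammonium bromide at 92 µM for full effect; nearly all actives have a fitted effect of over 50% in size.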 As to conditions: LYMP2-018 lymphoblastoid cells, viability (qHTS); series mostly up to 92.2 µM. The essentials:
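Luminescent ATP signal (CellTiter-Glo, read after 30 min at room temperature) reports viable cells after 24 hr compound treatment at 37 C. Concentration-response data were fitted to the standard Hill equation for AC50.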

A short description of assay [14]: Cell Viability - LYMP2-020 (AID 986).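 Note: plate controls were DMSO only for no effect and tetraoctylammonium bromide at 92 µM for full effect; nearly all actives have a fitted effect of over 55% in size.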 As to conditions: series mostly up to 92.2 µM. The essentials:
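Luminescent ATP signal (CellTiter-Glo, 30 min at room temperature) is the read-out after 24 h compound treatment of lymphoblastoid cells at 37 C. AC50 values come from Hill-equation fits across concentrations.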

A short description of assay [15]: Cell Viability - LYMP2-022 (AID 987).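 Note: 0% = DMSO alone and full effect = tetraoctylammonium bromide at 92 µM; nearly all actives have a fitted effect of over 55% in size.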 As to conditions: LYMP2-022 lymphoblastoid cell viability; series mostly up to 92.2 µM. In short, it runs like this:
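qHTS: human lymphoblastoid cells 2500/well; 5 hr 37 C; cpd added; 24 hr 37 C; CellTiter-Glo, 30 min RT; luminescence. AC50 via Hill fit; tetraoctylammonium bromide positive ctrl.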

Assay [16] can be described thus: Cell Viability - LYMP2-026 (AID 989). Note: % is set by controls: 0 for no effect and ±100 for the full control effect; nearly all actives have a fitted effect of over 50% in size. As to conditions: LYMP2-026 lymphoblastoid cell viability, qHTS; series mostly up to 92.2 µM. In short, it runs like this: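 Luminescent ATP signal (CellTiter-Glo, 30 min room temperature) measures viable lymphoblastoid cells after 24 hr compound treatment at 37 C. Decreased ATP reflects acute toxicity; AC50 values come from Hill-equation modeling.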

Assay [17] can be described thus: qHTS assay for small molecule antagonists of retinoid X receptor alpha signaling (AID 588546).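 Note: cells stimulated with 9-cis-retinoic acid as agonist; % is set by controls: 0 for no effect and ±100 for the full control effect.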 As to conditions: HEK293T RXRa-UAS-bla, beta-lactamase ratio, antagonist mode; measured here: W530 green channel, cytotoxicity proxy. In short, it runs like this:
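Beta-lactamase reporter inhibition, read as CCF4 fluorescence ratio (ex 405, em 460/530 nm) after 2 h at RT. HEK293T UAS-bla cells, 2500/well, were stimulated with 9-cis-RA at 500 or 100 nM final alongside test compound for 18 h at 37 C.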

Assay [18] concerns the target Voltage-gated inwardly rectifying potassium channel KCNH2 (Homo sapiens) (UniProt Q12809). Kind of assay: qHTS Assay for Small Molecule Inhibitors of the Human hERG Channel Activity (AID 588834). As to conditions: U2OS BacMam hERG, FluxOR thallium flux fluorescence; series mostly up to 92.2 µM. In short, it runs like this:
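U2OS cells transduced with hERG via BacMam (MOI ~100), plated 2000/well, loaded with FluxOR thallium dye, compound ~10 min, then stimulation buffer; fluorescence decrease read kinetically; AC50 from Hill fits.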

Assay [19] is described as follows: Cell Viability - LYMP1-002 - Assay at 16 hr (AID 948).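 Note: 0% = DMSO alone and full effect = 92 µM tetraoctylammonium bromide.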 As to conditions: LYMP1-002 lymphoblastoid cell viability; series mostly up to 92.2 µM. The essentials: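 Human lymphoblastoid cells (LYMP1-002), 2500/well, were preincubated 5 hr at 37 C, then exposed to compounds for 16 hr at 37 C in complete medium. Cellular ATP was read by CellTiter-Glo luminescence after 30 min at room temperature; AC50 from Hill fits.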

Assay [20] can be described thus: Cell Viability - LYMP2-015 (AID 971).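 Note: 0% = DMSO only and full effect = 92 µM tetraoctylammonium bromide; nearly all actives have a fitted effect of over 55% in size.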 As to conditions: LYMP2-015 lymphoblastoid cell viability; series mostly up to 92.2 µM. The essentials:
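Luminescent ATP read-out (CellTiter-Glo) served as the viability measure after lymphoblastoid cells were exposed to compounds for 24 hours at 37 C. Concentration-response data were fitted with the Hill equation to give AC50.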

Voltage-gated inwardly rectifying potassium channel KCNH2 (Homo sapiens), sequence (Q12809 whole entry, looked up): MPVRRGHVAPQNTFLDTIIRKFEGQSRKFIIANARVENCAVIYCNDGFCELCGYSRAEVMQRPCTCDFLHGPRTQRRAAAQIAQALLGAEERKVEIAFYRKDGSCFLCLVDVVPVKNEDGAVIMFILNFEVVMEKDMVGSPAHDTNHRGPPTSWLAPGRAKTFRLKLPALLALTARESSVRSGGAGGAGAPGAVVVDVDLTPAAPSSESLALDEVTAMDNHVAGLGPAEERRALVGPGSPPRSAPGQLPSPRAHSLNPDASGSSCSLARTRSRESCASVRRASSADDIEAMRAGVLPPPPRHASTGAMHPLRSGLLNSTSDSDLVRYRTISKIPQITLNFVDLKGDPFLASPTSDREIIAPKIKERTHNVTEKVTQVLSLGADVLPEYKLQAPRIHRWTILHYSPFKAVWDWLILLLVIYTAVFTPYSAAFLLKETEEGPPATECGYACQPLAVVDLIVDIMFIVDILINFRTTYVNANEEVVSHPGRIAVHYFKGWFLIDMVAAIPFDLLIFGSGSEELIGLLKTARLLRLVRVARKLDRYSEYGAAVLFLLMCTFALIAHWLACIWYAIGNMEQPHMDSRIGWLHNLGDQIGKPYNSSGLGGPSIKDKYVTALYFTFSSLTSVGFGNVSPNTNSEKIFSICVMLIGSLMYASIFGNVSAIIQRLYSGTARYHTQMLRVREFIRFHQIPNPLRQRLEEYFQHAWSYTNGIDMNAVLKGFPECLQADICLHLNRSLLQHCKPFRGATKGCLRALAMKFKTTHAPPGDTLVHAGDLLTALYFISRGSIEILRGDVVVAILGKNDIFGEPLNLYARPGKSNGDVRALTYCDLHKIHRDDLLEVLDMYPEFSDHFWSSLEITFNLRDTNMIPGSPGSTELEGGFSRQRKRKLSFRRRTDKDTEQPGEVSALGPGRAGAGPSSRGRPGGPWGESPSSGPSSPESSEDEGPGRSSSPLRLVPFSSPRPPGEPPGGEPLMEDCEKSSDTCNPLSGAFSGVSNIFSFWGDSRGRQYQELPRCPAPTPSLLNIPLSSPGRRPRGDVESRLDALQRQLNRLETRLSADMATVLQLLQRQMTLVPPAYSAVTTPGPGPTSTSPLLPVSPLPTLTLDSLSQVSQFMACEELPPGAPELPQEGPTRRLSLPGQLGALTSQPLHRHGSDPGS
Cytochrome P450 3A4 (Homo sapiens), sequence (P08684 whole entry, looked up): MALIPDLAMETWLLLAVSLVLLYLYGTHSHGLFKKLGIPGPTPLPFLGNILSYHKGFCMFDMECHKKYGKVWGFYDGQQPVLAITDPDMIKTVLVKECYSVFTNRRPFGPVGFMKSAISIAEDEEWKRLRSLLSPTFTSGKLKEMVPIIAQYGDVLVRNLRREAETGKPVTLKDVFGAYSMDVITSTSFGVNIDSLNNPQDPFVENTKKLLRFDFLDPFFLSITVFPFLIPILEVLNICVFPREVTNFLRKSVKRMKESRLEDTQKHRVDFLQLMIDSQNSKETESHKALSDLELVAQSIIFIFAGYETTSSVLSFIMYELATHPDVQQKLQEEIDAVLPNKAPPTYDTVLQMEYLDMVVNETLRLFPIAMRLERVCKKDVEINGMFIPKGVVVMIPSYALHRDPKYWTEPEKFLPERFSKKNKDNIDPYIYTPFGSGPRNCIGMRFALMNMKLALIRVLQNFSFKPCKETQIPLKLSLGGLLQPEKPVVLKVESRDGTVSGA

As for `Cl/C=C/Cl`, the Potency in assay [1] and in assay [2] was > 92 µM (inactive) throughout. Moreover, the caspase-3 activation in [3] was -1.85% (inactive). In addition, the call in [4] and in [7] was inactive. Besides, the Potency result in assay [5], in assay [6], in assay [8], in assay [9], in [10] and in assay [11] was “inactive” each time. Moreover, the Potency entry in assay [12], in assay [13], in assay [14], in [15], in [16] and in assay [18] was “inactive” in each case. Besides, the max response in [17] was -8.73%.

For the compound `c1ccc(P(c2ccccc2)c2ccccc2)cc1`, the Potency in assay [1] and in assay [2] was > 92 µM (inactive) each time. For the same compound, the caspase-3 activation in assay [3] was 0.655% (inactive). Further, the compound was called inactive in assay [4], in [7] and in [19]. The Potency result in assay [5], in [6], in assay [8], in assay [20], in [10] and in assay [11] was “inactive” throughout. Moreover, the Potency entry in assay [12], in assay [13], in [14], in [15] and in assay [16] was “inactive” in each case. In assay [17], the max response is -7.38%.

Consider `CCCCCc1cc(O)cc(O)c1`, for which the Potency in assay [1] is > 92 µM (inactive); in assay [2], > 92 µM (inactive); in [6] it was 12.6 µM (active). Also, in assay [3], the caspase-3 activation is 1.33% (inactive). For the same compound, the outcome in [4] and in [7] was inactive. For the same compound, the Potency entry in assay [5], in [8], in [20], in assay [9], in assay [10] and in assay [11] was “inactive” throughout. The Potency entry in assay [12], in [13], in assay [14], in assay [15], in assay [16] and in [18] was “inactive” each time. Also, the max response in assay [17] was -2.02%.

In the case of `c1ccc2c(c1)CCNC2`, the Potency in assay [1] and in assay [2] was > 92 µM (inactive) throughout. Moreover, the caspase-3 activation in assay [3] is 0.933% (inactive). In addition, the result in assay [4], in [7] and in [19] was inactive. Further, the Potency entry in [5], in assay [6], in assay [8], in assay [20], in [9] and in assay [10] was “inactive” in each case. Moreover, the Potency entry in assay [11], in assay [12], in assay [13], in assay [14], in assay [15] and in assay [16] was “inactive” each time. For the same compound, the Potency result in [18] is “inactive”. Further, the max response in assay [17] is -4.26%.

As to `C/C=C/CC#N`, the Potency in assay [1] and in assay [2] was > 92 µM (inactive) throughout. Moreover, the caspase-3 activation in [3] is 0.734% (inactive). Besides, the outcome in assay [4], in assay [7] and in assay [19] was inactive. The Potency result in assay [5], in assay [6], in [8], in [20], in assay [9] and in assay [10] was “inactive” throughout. Further, the Potency entry in [11], in assay [12], in assay [13], in assay [14], in assay [15] and in [16] was “inactive” in each case. Also, in assay [18], the Potency entry is “inactive”. For the same compound, the max response in assay [17] is 5.46%.

As to `C=CC#N`, the Potency in assay [1] and in assay [2] was > 92 µM (inactive) each time. Further, the caspase-3 activation in [3] is -0.0463% (inactive). In addition, the compound was called inactive in assay [4], in assay [7] and in [19]. Moreover, the Potency entry in [6], in assay [8], in assay [20], in [9], in assay [10] and in [11] was “inactive” in each case. The Potency result in assay [12], in assay [13], in assay [14], in assay [15], in assay [16] and in [18] was “inactive” each time. Moreover, the max response in assay [17] was -3.06%.

Turning to `Clc1cccc(Cl)c1Cl`, the Potency in [1] and in [2] was > 92 µM (inactive) throughout. In addition, in [3], the caspase-3 activation is -0.0806% (inactive). In addition, the compound was called inactive in assay [4] and in [19]. For the same compound, the Potency result in assay [5], in [6], in assay [8], in [20], in assay [9] and in [10] was “inactive” in each case. Also, the Potency result in [11], in assay [12], in assay [13], in assay [14], in [15] and in [16] was “inactive” throughout. Besides, the Potency entry in [18] is “inactive”. For the same compound, in assay [17], the max response was 3.05% and -10.8%.

These data come from PubChem BioAssay (NCATS).
